For assay [1], the target named is Rap guanine nucleotide exchange factor 3 (Homo sapiens) (UniProt O95398). The experiment in a line: Confirmatory qHTS for antagonist of cAMP-regulated guanine nucleotide exchange factor 3 (EPAC1) (AID 1645880). Also: nearly all actives have a fitted effect of over 55% in size. Also: potency is read from the fitted curve at half-maximal effect. In a few lines: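 Nucleotide exchange uses 100 nM EPAC1, 250 nM RAP1B-BODIPY-GDP and 50 uM GDP, with compounds in a concentration-titration series. After 5 min at room temperature, fluorescence (480 nm ex/540 nm em) is read every 5 min for 30 min. Data are normalized to control ATA and DMSO.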
Background: In qHTS, concentration-response curves come from the screen itself.

Assay [2] shares this target. The experiment in a line: Confirmatory qHTS for agonist of cAMP-regulated guanine nucleotide exchange factor 3 (EPAC1) (AID 1645881). Also: nearly all actives have a fitted effect of over 75% in size. Also: potency is read from the fitted curve at half-maximal effect.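 As to activation: EPAC1 catalysed release of BODIPY-GDP from Rap1B seen as fluorescence loss; 100% = effect of cAMP agonist control.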
Assay [3] has as its target Rap guanine nucleotide exchange factor 4 (Homo sapiens) (UniProt Q8WZA2). Description: Confirmatory qHTS for agonist of cAMP-regulated guanine nucleotide exchange factor 4 (EPAC2) (AID 1645884).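 Also: nucleotide exchange releases bodipy-GDP from Rap1 and this lowers its fluorescence; nearly all actives have a fitted effect of over 65% in size.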 Also: potency is read from the fitted curve at half-maximal effect. As to activation: % is scaled to controls: 0 for no effect and ±100 for the full control effect.
Assay [4] shares this target. The experiment in a line: Confirmatory qHTS for antagonist of cAMP-regulated guanine nucleotide exchange factor 4 (EPAC2) (AID 1645885). Also: nearly all actives have a fitted effect of over 25% in size. Also: potency is read from the fitted curve at half-maximal effect. As to activity change, negative = inhibition: % is scaled to controls: 0 for no effect and ±100 for the full control effect.
The target in assay [5] is Rap guanine nucleotide exchange factor 3 (Homo sapiens) (UniProt O95398). Description: Counterscreen qHTS for antagonist of cAMP-regulated guanine nucleotide exchange factor 3 (EPAC1) (AID 1645888).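 Also: fluorescence loss as bound BODIPY-GDP is released from Rap1B; % of control where 0% means no effect.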 An outline of the steps:
(§1)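 Rap1B-BODIPY-GDP 250 nM + GDP 50 uM; cpds 7-pt, final 9.74 nM–152 uM (activator mode) or from 7.32 nM upwards (inhibitor mode); RT; FI 480/540 nm at 5 and 30 min, then ± cAMP, reread.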
For orientation: The purpose of a counterscreen is to sort out artefacts and off-target activity.

Assay [6] can be described thus: Primary qHTS for inhibitors of nuclear receptor binding SET domain protein 2 (NSD2) in an isogenic RCH-ACV NSD2 p.E1099K mutant (9B) (AID 1645876). Also: % is scaled to controls: 0 for no effect and ±100 for the full control effect; nearly all actives have a fitted effect of over 70% in size.
A short description of assay [7]: Primary qHTS for inhibitors of nuclear receptor binding SET domain protein 2 (NSD2) in an RCH-ACV wild type WT cells (2C) (AID 1645877). Also: % is scaled to controls: 0 for no effect and ±100 for the full control effect; nearly all actives have a fitted effect of over 70% in size.
Assay [8] concerns the target Glutathione peroxidase 1 (Homo sapiens) (UniProt P07203). Description: Primary qHTS Assay for Inhibitors of Recombinant Selenoprotein Glutathione Peroxidase 1 (GPX1) (AID 1845191). Also: nearly all actives have a fitted effect of over 65% in size. In a few lines:
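10 nM GPX1 + cpd, 30 min RT; start w/ 1 mM GSH, 0.5 mM cumene hydroperoxide, 0.5 mM NADPH, 100 nM GR, 0.01% BSA; buffer 50 mM Tris-HCl pH 7.5, 2 mM EDTA, 150 mM NaCl; Fl 340/450, 0 & 15 min.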

The target in assay [9] is Tumor susceptibility gene 101 protein (Homo sapiens) (UniProt Q99816). The experiment in a line: qHTS Assay for Iinhibitors of HIV-1 Budding by Blocking the Interaction of PTAP/TSG101: Hit Validation (AID 651600). Also: potency is read from the fitted curve at half-maximal effect; nearly all actives have a fitted effect of over 70% in size. An outline of the steps: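 FITC-PTAP peptide (50 nM final) binding to Tsg101 binding domain (10 uM final) was measured by polarization after 20 min at r.t. with compounds, in 10 mM HEPES pH 7.5 buffer with 0.15 M NaCl and 0.01% Tween 20.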

Assay [10] concerns the target Rap guanine nucleotide exchange factor 3 (Homo sapiens) (UniProt O95398). Description: Counterscreen qHTS for agonist of cAMP-regulated guanine nucleotide exchange factor 3 (EPAC1) (AID 1645889). Also: potency is read from the fitted curve at half-maximal effect; nearly all actives have a fitted effect of over 40% in size. An outline of the steps:
as §1

Structures are written as SMILES. Results filed as inconclusive are left out. A number with no mark means an inactive call. The source made the active and inactive calls. Calls follow the shape of the dose curve; as a rule, active = well fitted curve in the direction sought with a large enough effect; inconclusive = small, poorly fitted or top-dose-only effect, or another doubt; inactive = no such curve, though single readings can be large; an effect the other way counts as inactive or inconclusive.

Rap guanine nucleotide exchange factor 4 (Homo sapiens), sequence (Q8WZA2 whole entry, looked up): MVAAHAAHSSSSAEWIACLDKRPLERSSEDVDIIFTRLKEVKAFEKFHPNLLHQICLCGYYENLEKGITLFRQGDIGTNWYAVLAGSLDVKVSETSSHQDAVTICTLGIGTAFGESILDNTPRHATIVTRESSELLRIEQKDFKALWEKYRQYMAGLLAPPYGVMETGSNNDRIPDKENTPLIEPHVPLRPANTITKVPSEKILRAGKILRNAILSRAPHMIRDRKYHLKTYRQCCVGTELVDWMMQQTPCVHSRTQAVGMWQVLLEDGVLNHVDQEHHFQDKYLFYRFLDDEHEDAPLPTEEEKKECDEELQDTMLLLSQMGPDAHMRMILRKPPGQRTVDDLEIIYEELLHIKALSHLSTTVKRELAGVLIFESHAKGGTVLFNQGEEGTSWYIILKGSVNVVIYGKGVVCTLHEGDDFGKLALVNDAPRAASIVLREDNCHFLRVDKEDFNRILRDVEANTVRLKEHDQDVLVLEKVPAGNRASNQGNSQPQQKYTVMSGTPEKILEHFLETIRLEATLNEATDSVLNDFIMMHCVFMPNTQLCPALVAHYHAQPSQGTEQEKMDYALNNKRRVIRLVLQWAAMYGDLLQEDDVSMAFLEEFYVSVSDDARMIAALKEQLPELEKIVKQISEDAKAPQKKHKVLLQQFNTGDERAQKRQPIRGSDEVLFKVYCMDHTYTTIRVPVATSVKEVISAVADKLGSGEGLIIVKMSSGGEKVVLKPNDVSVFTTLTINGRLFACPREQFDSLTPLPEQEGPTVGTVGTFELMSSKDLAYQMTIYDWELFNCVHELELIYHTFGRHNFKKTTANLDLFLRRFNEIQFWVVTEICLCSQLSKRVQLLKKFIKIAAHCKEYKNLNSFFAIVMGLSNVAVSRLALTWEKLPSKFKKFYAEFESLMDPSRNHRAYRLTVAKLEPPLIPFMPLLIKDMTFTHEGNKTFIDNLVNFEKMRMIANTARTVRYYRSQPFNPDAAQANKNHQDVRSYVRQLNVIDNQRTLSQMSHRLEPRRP
Rap guanine nucleotide exchange factor 3 (Homo sapiens), sequence (O95398 whole entry, looked up): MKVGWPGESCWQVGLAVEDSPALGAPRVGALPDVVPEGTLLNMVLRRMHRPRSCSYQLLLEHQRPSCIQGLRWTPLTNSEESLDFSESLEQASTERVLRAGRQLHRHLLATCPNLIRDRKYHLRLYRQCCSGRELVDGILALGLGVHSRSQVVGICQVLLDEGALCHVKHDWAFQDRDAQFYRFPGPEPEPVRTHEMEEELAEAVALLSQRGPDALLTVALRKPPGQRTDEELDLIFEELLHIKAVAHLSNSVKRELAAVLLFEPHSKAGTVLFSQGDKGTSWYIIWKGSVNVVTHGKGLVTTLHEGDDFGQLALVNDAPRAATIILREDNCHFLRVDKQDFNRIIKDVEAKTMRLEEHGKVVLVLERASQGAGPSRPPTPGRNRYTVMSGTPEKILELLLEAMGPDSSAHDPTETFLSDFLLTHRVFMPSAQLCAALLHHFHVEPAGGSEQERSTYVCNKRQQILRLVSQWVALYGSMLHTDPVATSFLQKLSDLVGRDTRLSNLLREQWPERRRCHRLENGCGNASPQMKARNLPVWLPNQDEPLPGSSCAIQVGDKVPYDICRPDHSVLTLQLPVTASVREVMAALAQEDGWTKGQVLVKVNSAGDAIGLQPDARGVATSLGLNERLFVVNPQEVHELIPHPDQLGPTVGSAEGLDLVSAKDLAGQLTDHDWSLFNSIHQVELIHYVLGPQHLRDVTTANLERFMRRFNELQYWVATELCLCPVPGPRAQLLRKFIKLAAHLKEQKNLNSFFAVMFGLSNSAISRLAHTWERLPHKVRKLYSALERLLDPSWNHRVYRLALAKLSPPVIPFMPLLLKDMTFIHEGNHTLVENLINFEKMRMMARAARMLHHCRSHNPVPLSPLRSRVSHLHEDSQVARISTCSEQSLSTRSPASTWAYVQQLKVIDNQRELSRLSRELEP
Glutathione peroxidase 1 (Homo sapiens), sequence (P07203 whole entry, looked up): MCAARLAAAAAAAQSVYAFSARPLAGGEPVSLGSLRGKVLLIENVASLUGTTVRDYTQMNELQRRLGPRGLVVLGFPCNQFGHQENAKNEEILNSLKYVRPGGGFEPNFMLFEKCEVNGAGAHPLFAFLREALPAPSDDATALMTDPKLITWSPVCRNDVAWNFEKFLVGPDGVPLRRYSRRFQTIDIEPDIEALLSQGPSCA
Tumor susceptibility gene 101 protein (Homo sapiens), sequence (Q99816 whole entry, looked up, the tested form may be a part): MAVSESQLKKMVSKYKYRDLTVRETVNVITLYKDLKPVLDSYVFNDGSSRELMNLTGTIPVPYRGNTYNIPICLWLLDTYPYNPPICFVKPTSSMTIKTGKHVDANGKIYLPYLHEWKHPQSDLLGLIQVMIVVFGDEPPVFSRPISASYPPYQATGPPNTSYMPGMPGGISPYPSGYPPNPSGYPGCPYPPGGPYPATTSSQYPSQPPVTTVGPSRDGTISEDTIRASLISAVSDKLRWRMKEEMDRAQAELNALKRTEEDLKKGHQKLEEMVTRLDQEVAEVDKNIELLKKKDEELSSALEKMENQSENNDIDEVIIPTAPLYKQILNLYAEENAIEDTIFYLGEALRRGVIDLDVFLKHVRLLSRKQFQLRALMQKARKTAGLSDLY

`CCCCn1c(NS(=O)(=O)c2ccc(C)cc2)c(C(=O)OCC)c2nc3ccccc3nc21`: the Potency in assay [1] was 75.7 µM (active); in assay [4], 23.9 µM (active). Also, the Potency entry in assay [2] and in assay [3] was “inactive” throughout. The outcome in assay [5] was inactive.

For `CCCNC(=O)N1[C@H]2CC[C@@H]1C(C(=O)OC)=C(c1ccc(F)cc1OCc1ccccc1)C2`, the Potency entry in assay [1], in [2], in assay [3] and in [4] was “inactive” throughout. Further, the compound was called inactive in assay [5].

In the case of `CCN1C(=O)C(=C/C=C/c2ccco2)C(=O)N(CC)C1=S`, the Potency result in assay [1], in [2], in assay [3] and in [4] was “inactive” in each case. The outcome in assay [5] was inactive.

For `c1cc2c(cc1C1OC[C@@H]3C(c4ccc5c(c4)OCO5)OC[C@H]13)OCO2` (some centres undefined), the Potency result in assay [6], in [7] and in [8] was “inactive” throughout.

Take `O=C1NC(=O)N(Cc2ccco2)C(=O)/C1=C/C=C/c1ccco1`: the Potency entry in assay [1] and in assay [2] was “inactive” each time. Besides, in [3], the activation was 0.0468% [at 17.1 µM, percent relative to cAMP agonist control]. In addition, the activity change, negative = inhibition in [4] is 0.223% [at 12.7 µM]; in assay [5], -7.48% [at 30.8 µM].

On to `COc1ccc(-n2c(O)c(/C=C3\C=Nc4ccc(Br)cc43)c(=O)[nH]c2=O)c(OC)c1`, for which the Potency in assay [1] was 37.9 µM (active). In addition, the Potency entry in assay [2], in [3] and in assay [4] was “inactive” throughout. Also, the compound was called inactive in assay [5].

Consider `CCOC(=O)[C@]12Cc3ccccc3[C@H]1N(C1CCCCC1)C(=O)c1cc(OC)ccc12`, for which the Potency entry in assay [1], in assay [2], in [3] and in assay [4] was “inactive” each time. For the same compound, in assay [5], the result was inactive.

In the case of `O=[N+]([O-])c1ccc(NCc2ccccc2)c2nonc12`, the Potency was 1.03 µM (active) in assay [9], 8.91 µM (active) in assay [2], 100 µM (active) in assay [3] and 22.4 µM (active) in assay [10]. The Potency result in assay [1] and in assay [4] was “inactive” throughout.
